High-throughput results as filed in PubChem BioAssay.
In the library only some 11% were active in any assay of this set; here they are far more common.
HEK293 tox – Cytotoxic Profiling in HEK 293 Cell Line of Diverse Libraries Using Quantitative High-Throughput Screening; AID 1345083, 2018; Potency, µM (highest dose often 115 µM), actives largely listed as inhibitors; HEK 293 viability, ATP luminescence (CellTiter-Glo), 48-72 h; actives 6.6% (n = 94,000); further: nearly all actives have a fitted effect of over 60% in size
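Read-out: CellTiter-Glo ATP luminescence. Cells: HEK 293, 250 cells/well. Exposure: 48 or 72 hr, 37 degree Celsius.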
Luciferase inh – Firefly luciferase inhibition profiling of diverse chemical library using quantitative high-throughput screening; AID 1347043, 2019; Potency, µM (titrated, usually from 115 µM), hits mostly inhibitors; actives 2.5% (n = 76,000); Luciferin 4-monooxygenase (Photinus pyralis), P08659; purified P. pyralis luciferase, luminescence, biochemical; further: nearly all actives have a fitted effect of over 65% in size
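Biochemical qHTS: compound (6-point titration) added to 10uM D-luciferin plus 10uM ATP in Tris acetate pH 7.5 buffer with Mg, Tween-20 and BSA, then purified enzyme at 10nM; light output imaged.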
NIH3T3 tox – Cytotoxic Profiling in NIH 3T3 Cell Line of Diverse Libraries Using Quantitative High-Throughput Screening | NIH 3T3 viability, CellTiter-Glo ATP luminescence, 48-72 h | actives 4.3% (n = 94,000) | AID 1345082, 2018 | Potency, µM (titrated, usually from 96.7 µM), most hits filed as inhibitors; further: nearly all actives have a fitted effect of over 55% in size
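Mouse fibroblast NIH 3T3 cells, 400 per well, received compound via pintool and were incubated for 48 or 72 hr prior to CellTiter-Glo ATP luminescence measurement.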
NPR1 antag – Natriuretic polypeptide receptor (hNpr1) antagonism - Primary qHTS. Potency, µM (titrated, usually from 46.3 µM), hits mostly inhibitors. HEK293 hNpr1 GloSensor cGMP, ANP-stimulated luminescence. Atrial natriuretic peptide receptor 1 (Homo sapiens), P16066. actives 1.6% (n = 76,000); calls by dose curve; further: nearly all actives have a fitted effect of over 60% in size
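HEK293 cells stably expressing human Npr1 and cGMP GloSensor pGS-40F, loaded 2 h with 2% GloSensor reagent, given compound 30 min at room temperature. Luminescence read before and 20 min after 0.1 nM hNppA.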
NPR1 antag cnf – Natriuretic polypeptide receptor (hNpr1) antagonism - Confirmation | HEK293 hNpr1 cGMP GloSensor luminescence, ANP-stimulated | actives 76% (n = 1,400) | shares compounds with NPR1 antag | AID 1347044, 2019 | Potency, µM (highest dose often 57.6 µM), hits mostly inhibitors; calls by dose curve; further: nearly all actives have a fitted effect of over 70% in size
Npr2 selectivity – Natriuretic polypeptide receptor (hNpr2) antagonism - Subtype selectivity assay; shares compounds with NPR1 antag; actives 67% (n = 1,400); AID 1347046, 2019; Potency, µM (doses to about 57.6 µM), most hits filed as inhibitors; HEK293 hNpr2 GloSensor cGMP luminescence, CNP-stimulated; calls by dose curve; further: nearly all actives have a fitted effect of over 70% in size
FLuc inh counter – Natriuretic polypeptide receptor (hNpr1) antagonism - Confirmation firefly luciferase (FLuc) inhibition counterscreen. shares compounds with NPR1 antag. purified FLuc enzyme, luminescence, Km substrate. Potency, µM (doses to about 57.6 µM), most hits filed as inhibitors. actives 0.7% (n = 1,400). AID 1347047, 2019
GloSensor ctrl – Natriuretic polypeptide receptor (hNpr1) antagonism - Counterscreen GloSensor control cell line. shares compounds with NPR1 antag. HEK293 GloSensor cGMP, SNP-stimulated, luminescence. Potency, µM (highest dose often 57.6 µM), actives largely listed as inhibitors. actives 69% (n = 1,400). AID 1347051, 2019; calls by dose curve; further: nearly all actives have a fitted effect of over 70% in size
A number is an active result. Unless noted, the call rests on the fitted dose curve; in most records, active means well fitted curve in the direction sought with a large enough effect; inconclusive means small, poorly fitted or top-dose-only effect, or another doubt; inactive means no such curve, though single readings can be large; an effect the other way counts as inactive or inconclusive.

How did O=C(NC1CCCN(c2ccc3nnc(-c4ccccc4)n3n2)C1)C1CC1 (centres undefined) do in these assays?
HEK293 tox: inactive; NIH3T3 tox: inactive

What do the screens show for `O=C(Nc1ccccc1)c1cc2n(n1)CC(c1ccc(Br)cc1)OC2` (centres undefined)?
HEK293 tox: inconclusive; Luciferase inh: inactive; NIH3T3 tox: inconclusive; NPR1 antag: 18µM; NPR1 antag cnf: 27µM; Npr2 selectivity: inconclusive; FLuc inh counter: inactive; GloSensor ctrl: inconclusive

How did CCc1noc(CC2CCOC3(CCN(S(=O)(=O)c4ccc(C(C)C)cc4)CC3)C2)n1 (centres undefined) do in these assays?
HEK293 tox: inconclusive; Luciferase inh: inactive; NIH3T3 tox: inconclusive; NPR1 antag: 10µM; NPR1 antag cnf: 17.2µM; Npr2 selectivity: 19.3µM; FLuc inh counter: inactive; GloSensor ctrl: 12.2µM

How did COCCNC(=O)Cc1ccc(N(Cc2ccccc2)C(=O)c2ccco2)cc1 do in these assays?
HEK293 tox: inactive; Luciferase inh: inactive; NIH3T3 tox: inactive; NPR1 antag: inactive

How did Cc1ccc(CN2CCC3(CC2)C(=O)NCN3Cc2ccc(Cl)cc2)cc1 do in these assays?
HEK293 tox: inconclusive; Luciferase inh: inactive; NIH3T3 tox: inactive; NPR1 antag: inconclusive

How did CC1=C[C@@H](CO)[C@H](C(C)C)C[C@H]1Cc1nnc(C(C)(C)C)o1 do in these assays?
HEK293 tox: inconclusive; Luciferase inh: inactive; NIH3T3 tox: inconclusive; NPR1 antag: inactive

Results for Cc1cc(CN(C)c2ccc(-c3nc(-c4ccccc4F)no3)cn2)on1 ?
HEK293 tox: inactive; Luciferase inh: inconclusive; NIH3T3 tox: inactive; NPR1 antag: inconclusive

How did N#Cc1cccc(NC(=O)O[C@@H]2CO[C@H]3[C@@H]2OC[C@@H]3Nc2nccc(-c3cccc(C#N)c3)n2)c1 do in these assays?
HEK293 tox: inconclusive; Luciferase inh: inactive; NIH3T3 tox: inactive; NPR1 antag: inactive

How did OC1CC(c2cc(NCCOCc3ccc(Cl)cc3)ncn2)C1 (centres undefined) do in these assays?
HEK293 tox: inconclusive; Luciferase inh: inactive; NIH3T3 tox: inconclusive; NPR1 antag: 11.2µM; NPR1 antag cnf: 21.7µM; Npr2 selectivity: inconclusive; FLuc inh counter: inactive; GloSensor ctrl: 21.7µM

How did CCCn1c(C)cnc1CC1CCN(C(=O)NCc2ccc(C)cc2)CC1 do in these assays?
HEK293 tox: inactive; NIH3T3 tox: inactive

What do the screens show for `COc1ccccc1N1CCN(C(=O)c2cc3n(n2)CC(c2ccc(Cl)cc2)OC3)CC1` (centres undefined)?
HEK293 tox: inconclusive; Luciferase inh: inactive; NIH3T3 tox: inconclusive; NPR1 antag: inconclusive

What do the screens show for `Cc1ccccc1C(=O)N1CCCC1C(=O)N1CCC(N2Cc3cccn3C2=O)CC1` (centres undefined)?
HEK293 tox: inactive; NIH3T3 tox: inactive

What do the screens show for `CN(C)C[C@H]1O[C@H](Cc2cc(-c3cccc(O)c3)on2)CC[C@@H]1O`?
HEK293 tox: inactive; Luciferase inh: inactive; NIH3T3 tox: inactive; NPR1 antag: 28.2µM; NPR1 antag cnf: inconclusive; Npr2 selectivity: inactive; FLuc inh counter: inactive; GloSensor ctrl: inconclusive

Results for COc1ccc(Cn2c3c(c(=O)n2Cc2ccccc2)CCN(C(=O)Cc2cccc(Cl)c2)C3)cc1 ?
HEK293 tox: inconclusive; Luciferase inh: inactive; NIH3T3 tox: inconclusive; NPR1 antag: inactive

How did COc1ccc(-c2nccn3cc(C(=O)NCc4ccc(OC)c(OC)c4)nc23)cc1 do in these assays?
HEK293 tox: inconclusive; Luciferase inh: inactive; NIH3T3 tox: inactive; NPR1 antag: 12.6µM; NPR1 antag cnf: 19.3µM; Npr2 selectivity: 15.3µM; FLuc inh counter: inactive; GloSensor ctrl: inactive

How did CN1CCC(OC2CCN(S(=O)(=O)c3ccc(F)cc3)CC2)CC1 do in these assays?
HEK293 tox: inactive; Luciferase inh: inactive; NIH3T3 tox: inactive; NPR1 antag: inactive

What do the screens show for `COc1ccccc1C(=O)N1CC(=O)N(CCCc2ccccc2)CC(O)C1` (centres undefined)?
HEK293 tox: inconclusive; NIH3T3 tox: inactive

What do the screens show for `O=C(CCCc1c[nH]c2ccccc12)N1CCC(c2noc(COc3ccc(F)cc3)n2)CC1`?
HEK293 tox: inconclusive; Luciferase inh: inactive; NIH3T3 tox: inconclusive; NPR1 antag: 11µM; NPR1 antag cnf: 22µM; Npr2 selectivity: 24µM; FLuc inh counter: inactive; GloSensor ctrl: 17µM

Results for Cc1cc(C(=O)N2C[C@@H](Oc3ccccc3)C[C@H]2C(=O)N2CCCC2)n(C)n1 ?
HEK293 tox: inactive; Luciferase inh: inactive; NIH3T3 tox: inactive; NPR1 antag: inactive

Results for CCC1Oc2ccc(NC(=O)c3ccccc3OC(C)=O)cc2CN(Cc2ccccc2F)C1=O (centres undefined) ?
HEK293 tox: 25.1µM; Luciferase inh: inactive; NIH3T3 tox: 14.1µM; NPR1 antag: 0.708µM; NPR1 antag cnf: 24.3µM; Npr2 selectivity: 24.3µM; FLuc inh counter: inactive; GloSensor ctrl: 21.7µM

Results for Cn1ccc(NC(=O)c2ccc3c(c2)NC(C)(CCCCc2ccccc2)CO3)n1 (centres undefined) ?
HEK293 tox: 45µM; Luciferase inh: inactive; NIH3T3 tox: 40µM; NPR1 antag: 10µM; NPR1 antag cnf: 14µM; Npr2 selectivity: 20µM; FLuc inh counter: inactive; GloSensor ctrl: 13µM

How did Clc1cnccc1CN1CCNc2cnc(Oc3ccccc3)cc2C1 do in these assays?
HEK293 tox: 89µM; Luciferase inh: inactive; NIH3T3 tox: inconclusive; NPR1 antag: 4µM; NPR1 antag cnf: 6.3µM; Npr2 selectivity: 8.9µM; FLuc inh counter: inactive; GloSensor ctrl: 5µM

How did CCOC(=O)c1cccc(NC(=O)N2CC[C@@H](CC(=O)NCc3ccc(OC)c(OC)c3)[C@@H](CC)C2)c1 do in these assays?
HEK293 tox: inactive; Luciferase inh: inactive; NIH3T3 tox: inactive; NPR1 antag: inactive
